Assay outcomes from PubChem BioAssay.
In the library only some 6.2% were active in any assay of this set; here they are far more common.
KB-V1 cytotox: kills drug-selected multidrug resistant KB-V1 cells. KB-V1 MDR cells viability, CellTiter-Glo, 72 h. Potency, µM (series often up to 46.1 µM), actives largely listed as cytotoxic. 400,000 compounds, 3.4% hits; further: on the % scale 0 is the no-effect control and ±100 the full control effect; nearly all actives have a fitted effect of over 60% in size
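Following 72 h at 37 degrees C with compound, KB-V1 cell viability was read by CellTiter-Glo luminescence, medium being phenol-red-free DMEM plus 10% FBS; concentration-response parameters came from normalized, curve-fitted qHTS data.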
ATXN2 expr inh: ATXN2 expression inhibition; HEK-293 ATXN2-luciferase reporter, luminescence, 24 h; Potency, µM (doses to about 57 µM), inactives show top-dose activity change, negative = inhibition, actives largely listed as inhibitors; 360,000 compounds, 0.72% hits; further: on the % scale 0 is the no-effect control and ±100 the full control effect; nearly all actives have a fitted effect of over 55% in size
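qHTS (up to 57 uM final) was run with 24 h compound exposure of reporter cells at 37 °C. Each well was multiplexed: SteadyGlo luminescence measured ATXN2-luciferase expression after a fluorogenic Gly-Phe-AFC viability readout (25 uM final).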
S2 tox: cell viability loss in ATXN counter-screen; 400,000 compounds, 0.49% hits; Potency, µM (highest dose often 56.7 µM), most hits filed as cytotoxic; S2 cells (HEK-293 line with an ATXN2-luciferase reporter) viability, CellTiter-Fluor protease fluorescence, 24 h; AID 651635; further: nearly all actives have a fitted effect of over 40% in size
HT1080NT lethal: kills 2HG-producing HT-1080-NT fibrosarcoma cells; HT-1080-NT fibrosarcoma viability, CellTiter-Glo ATP luminescence, 48 h; Potency, µM (series often up to 46.1 µM), inactives show top-dose activity, negative = less viability, actives largely listed as cytotoxic; 360,000 compounds, 1.6% hits;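 further: NT is the 2HG producing partner of a matched IDH1 knockdown line; 0% = DMSO-treated cells and -100% = media-only wells without cells; nearly all actives have a fitted effect of over 55% in size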
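Luminescent CellTiter-Glo readout after 48 hours of compound exposure at 37 degrees C defined viability of HT-1080-NT cells. Activity was normalized to DMSO wells and cell-free media wells; concentration-response curves were fitted and assigned curve classes.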
HT1080 IDH1KD tx: toxicity to HT-1080 IDH1 knockdown cells (counter line); HT-1080 IDH1 knockdown viability, ATP luminescence, 48 h; Potency, µM (series often up to 46.1 µM), inactives show at the top dose activity, negative = toxicity, hits mostly cytotoxic; 360,000 compounds, 2% hits;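 further: 0% = DMSO wells and -100% = cell-free medium wells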
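Viability of IDH1-knockdown HT-1080 fibrosarcoma cells was assessed by CellTiter-Glo after 48 h at 37 °C with titrated compound; concentration-effect curves were classified by fit quality and response size.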
KB-3-1 cytotox: kills parental KB-3-1 adenocarcinoma cells; Potency, µM (titrated, usually from 46.1 µM), actives largely listed as cytotoxic; KB-3-1 viability, CellTiter-Glo ATP luminescence, 72 h; 400,000 compounds, 1.4% hits; further: on the % scale 0 is the no-effect control and ±100 the full control effect; nearly all actives have a fitted effect of over 60% in size
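Luminescent ATP read-out (CellTiter-Glo) measures survival of drug-naive KB-3-1 cells after 72 h compound exposure at 37 °C. Titration series was screened from lowest to highest concentration, with DMSO vehicle plates as background controls.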
Active calls of the source: *; [ ] = remark or other dose. The call rests on the fitted dose curve; in most records, active means well fitted curve in the direction sought with a large enough effect; inconclusive means small, poorly fitted or top-dose-only effect, or another doubt; inactive means no such curve, though single readings can be large; an effect the other way counts as inactive or inconclusive. Potency means the concentration at half of the fitted maximal effect.

For COc1ccc(CCNC(=O)c2ccc3c(c2)ncn3-c2ccc(C)cc2C)cc1OC the results were KB-V1 cytotox inactive, ATXN2 expr inh inconclusive, S2 tox inconclusive and KB-3-1 cytotox inactive.
`Cc1cc(NC(=O)CSc2nc3c([nH]c4ccccc43)c(=O)n2-c2ccc(Cl)cc2)no1` gave KB-V1 cytotox inconclusive, ATXN2 expr inh 3%, S2 tox inactive and KB-3-1 cytotox inactive.
For COc1cc(N)ccc1Nc1c2ccccc2nc2ccccc12 the results were KB-V1 cytotox inactive, ATXN2 expr inh inconclusive, HT1080NT lethal inconclusive, HT1080 IDH1KD tx 23µM* and KB-3-1 cytotox inactive.
For CCCCn1nnnc1C(c1cc2ccccc2o1)N(C)Cc1ccccc1 (stereo unspecified) the results were KB-V1 cytotox inconclusive, ATXN2 expr inh 16%, S2 tox inactive, HT1080NT lethal -19%, HT1080 IDH1KD tx -15% and KB-3-1 cytotox inactive.
Screening CCOc1ccccc1CNCCCSc1nnnn1C returned KB-V1 cytotox inactive, ATXN2 expr inh -11%, S2 tox inconclusive and KB-3-1 cytotox inactive.
For O=C(NNc1ccc([N+](=O)[O-])cc1[N+](=O)[O-])c1ccco1 the results were KB-V1 cytotox inactive, ATXN2 expr inh inconclusive, S2 tox inconclusive, HT1080NT lethal 18µM*, HT1080 IDH1KD tx inconclusive and KB-3-1 cytotox inconclusive.
For Fc1ccccc1-c1nnc2n1N=C(c1ccc(OC(F)F)c(OCC3CC3)c1)CS2 the results were KB-V1 cytotox inactive, ATXN2 expr inh 11%, S2 tox inactive and KB-3-1 cytotox inactive.
For O=C(N/N=C/c1c[nH]c2ccccc12)c1cc(-c2ccc3ccccc3c2)n[nH]1 the results were KB-V1 cytotox inconclusive, ATXN2 expr inh 27%, S2 tox inconclusive, HT1080NT lethal 7.3µM*, HT1080 IDH1KD tx 5.8µM* and KB-3-1 cytotox inconclusive.
COc1cc(/C=C2\CC/C(=C\c3cc(OC)c(O)c(OC)c3)C2=O)cc(OC)c1O was read as KB-V1 cytotox inconclusive, ATXN2 expr inh inconclusive, HT1080NT lethal 4.1µM*, HT1080 IDH1KD tx 4.1µM* and KB-3-1 cytotox 16µM*.
`COc1ccc(S(=O)(=O)N(CC(=O)NCc2ccccc2)c2ccc(C)cc2)cc1OC` gave KB-V1 cytotox inactive, ATXN2 expr inh inconclusive and KB-3-1 cytotox inactive.
NC(=O)C1CCN(C(=O)c2cccc(S(=O)(=O)N3CCc4ccccc4C3)c2)CC1 was read as KB-V1 cytotox inactive, ATXN2 expr inh 9%, S2 tox inactive, HT1080NT lethal -7%, HT1080 IDH1KD tx 0% and KB-3-1 cytotox inactive.
`Cc1cc(C)c2cc(C#N)c(NCCNC(=S)NCCCN3CCOCC3)nc2c1` gave KB-V1 cytotox inactive, ATXN2 expr inh inconclusive, S2 tox inactive, HT1080NT lethal -1%, HT1080 IDH1KD tx 0% and KB-3-1 cytotox inactive.
`CCC1CCCCN1C(=O)Cn1c(=O)oc2cc(S(=O)(=O)N3CCCCC3)ccc21` (stereo unspecified) gave KB-V1 cytotox inactive, ATXN2 expr inh 9%, S2 tox inactive and KB-3-1 cytotox inactive.
For CCOC(=O)c1[nH]c(C)c(C(=O)Nc2ccccc2F)c1C the results were KB-V1 cytotox 3.7µM*, ATXN2 expr inh 46%, S2 tox inactive, HT1080NT lethal inconclusive, HT1080 IDH1KD tx inconclusive and KB-3-1 cytotox 2.3µM*.
Screening C/C(=N\NC(=S)NC1CCCCC1)c1ccc(O)cc1 returned KB-V1 cytotox inconclusive, ATXN2 expr inh -9%, S2 tox inactive, HT1080NT lethal -19%, HT1080 IDH1KD tx -8% and KB-3-1 cytotox 16µM*.
Screening COc1ccccc1N(CC(=O)NCc1ccco1)S(=O)(=O)c1ccc(C)cc1 returned KB-V1 cytotox inactive, ATXN2 expr inh 1%, S2 tox inactive, HT1080NT lethal -3%, HT1080 IDH1KD tx -3% and KB-3-1 cytotox inactive.
`Cc1ccc(S(=O)(=O)c2c(C)nn(C(C)(C)C)c2OC(=O)c2ccco2)cc1` gave KB-V1 cytotox inactive, ATXN2 expr inh -24%, S2 tox inactive, HT1080NT lethal 23µM*, HT1080 IDH1KD tx inconclusive and KB-3-1 cytotox inactive.
`COc1cccc(-c2cc(=O)c3cc(NC(=O)c4ccc(Cl)cc4)ccc3[nH]2)c1` gave KB-V1 cytotox inactive, ATXN2 expr inh 8%, S2 tox inactive, HT1080NT lethal -6%, HT1080 IDH1KD tx 0% and KB-3-1 cytotox 1.3µM*.
For CSc1ccc(Cn2c(C)c(C(=O)NCCC#N)sc2=O)cc1 the results were KB-V1 cytotox 15µM*, ATXN2 expr inh -7%, S2 tox inactive, HT1080NT lethal -5%, HT1080 IDH1KD tx inconclusive and KB-3-1 cytotox inconclusive.
Screening COc1ncnc2c1ncn2CCCNCc1ccco1 returned KB-V1 cytotox inactive, ATXN2 expr inh -1%, S2 tox inactive, HT1080NT lethal 6%, HT1080 IDH1KD tx 1% and KB-3-1 cytotox inactive.
For O=S(=O)(c1ccc(Oc2ccc(S(=O)(=O)N3CCOCC3)cc2)cc1)N1CCOCC1 the results were KB-V1 cytotox 15µM*, ATXN2 expr inh -13%, S2 tox inactive, HT1080NT lethal -3%, HT1080 IDH1KD tx -2%[9.24 µM] and KB-3-1 cytotox inconclusive.
For CCOC(=O)Nc1ccc2c(c1)C(=NO)c1ccccc1-2 the results were KB-V1 cytotox 8.2µM*, ATXN2 expr inh 19%, S2 tox inconclusive, HT1080NT lethal 2%, HT1080 IDH1KD tx 11% and KB-3-1 cytotox inconclusive.
For O=C(Nc1cccc(F)c1)C1CCN(c2nnnn2-c2ccccc2)CC1 the results were KB-V1 cytotox inconclusive, ATXN2 expr inh -15%, S2 tox inactive, HT1080NT lethal 0%, HT1080 IDH1KD tx -7% and KB-3-1 cytotox inconclusive.
For O=C(Nc1ccccc1N1CCCC1)C1CCN(S(=O)(=O)c2ccc(F)cc2)CC1 the results were KB-V1 cytotox 8.2µM*, ATXN2 expr inh 4%, S2 tox inactive, HT1080NT lethal 1%, HT1080 IDH1KD tx 0% and KB-3-1 cytotox inconclusive.
For O=C(NCC(=O)N1CCN(Cc2ccccc2)CC1)c1cc(Cl)cc([N+](=O)[O-])c1 the results were KB-V1 cytotox inconclusive, ATXN2 expr inh -34%, S2 tox inactive, HT1080NT lethal -20%, HT1080 IDH1KD tx inconclusive and KB-3-1 cytotox 23µM*.
Screening Cc1ccc(NC(=O)Nc2cn(C)c(=O)c3ccccc23)c(Cl)c1 returned KB-V1 cytotox inactive, ATXN2 expr inh 11%, S2 tox inactive and KB-3-1 cytotox inactive.
